One assay relates to AAK1. Further details: species or system human, MV4-11 + K-562 + COLO205 + SK-N-BE2 + OVCAR-8. Particulars: read-out: apparent Kd, n = 1.
In another assay the test system is CLK1. Further details: species or system human, MV4-11 + K-562 + COLO205 + SK-N-BE2 + OVCAR-8. Particulars: read-out: apparent Kd, compound concentrations: 100 nM and 1000 nM (sheet 'Samples'), n = 1.
In another assay the test system is CLK4. Further details: species or system human, MV4-11 + K-562 + COLO205 + SK-N-BE2 + OVCAR-8. Particulars: read-out: apparent Kd, compound concentrations: 100 nM and 1000 nM (sheet 'Samples'), n = 1.
A further assay relates to CSNK2A1;CSNK2A3. Further details: species or system human, MV4-11 + K-562 + COLO205 + SK-N-BE2 + OVCAR-8. Conditions: read-out: apparent Kd, n = 1.
Another assay relates to CSNK2A2. More on the design: species or system human, MV4-11 + K-562 + COLO205 + SK-N-BE2 + OVCAR-8. Conditions: read-out: apparent Kd, compound concentrations: 100 nM and 1000 nM (sheet 'Samples'), n = 1.
A further assay addresses Q6ZSR9 (human, UniProt Q6ZSR9). Further details: species or system MV4-11 + K-562 + COLO205 + SK-N-BE2 + OVCAR-8. Conditions: read-out: apparent Kd, compound concentrations: 100 nM and 1000 nM (sheet 'Samples'), n = 1.
A further assay has as its system ABL1. More on the design: species or system human, MV4-11 + K-562 + COLO205 + SK-N-BE2 + OVCAR-8. Particulars: read-out: apparent Kd, compound concentrations: 100 nM and 1000 nM (sheet 'Samples'), n = 1.
The subject of a further assay is ABL2. More on the design: species or system human, MV4-11 + K-562 + COLO205 + SK-N-BE2 + OVCAR-8. Particulars: read-out: apparent Kd, compound concentrations: 100 nM and 1000 nM (sheet 'Samples'), n = 1.
The next assay deals with BCR. More on the design: species or system human, MV4-11 + K-562 + COLO205 + SK-N-BE2 + OVCAR-8. Conditions: read-out: apparent Kd, compound concentrations: 100 nM and 1000 nM (sheet 'Samples'), n = 1.
For a further assay, the system named is GAK. More on the design: species or system human, MV4-11 + K-562 + COLO205 + SK-N-BE2 + OVCAR-8. Conditions: read-out: apparent Kd, n = 1.
The subject of another assay is RIPK2. Further details: species or system human, MV4-11 + K-562 + COLO205 + SK-N-BE2 + OVCAR-8. Particulars: read-out: apparent Kd, compound concentrations: 100 nM and 1000 nM (sheet 'Samples'), n = 1.
In a further assay the test system is RIPK3. Further details: species or system human, MV4-11 + K-562 + COLO205 + SK-N-BE2 + OVCAR-8. Particulars: read-out: apparent Kd, compound concentrations: 100 nM and 1000 nM (sheet 'Samples'), n = 1.
Another assay deals with FYN. Further details: species or system human, MV4-11 + K-562 + COLO205 + SK-N-BE2 + OVCAR-8. Conditions: read-out: apparent Kd, n = 1.
The test system of another assay is HCK. Further details: species or system human, MV4-11 + K-562 + COLO205 + SK-N-BE2 + OVCAR-8. Conditions: read-out: apparent Kd, compound concentrations: 100 nM and 1000 nM (sheet 'Samples'), n = 1.
The next assay deals with LCK. Further details: species or system human, MV4-11 + K-562 + COLO205 + SK-N-BE2 + OVCAR-8. Particulars: read-out: apparent Kd, n = 1.
The subject of another assay is PTK6. Further details: species or system human, MV4-11 + K-562 + COLO205 + SK-N-BE2 + OVCAR-8. Particulars: read-out: apparent Kd, compound concentrations: 100 nM and 1000 nM (sheet 'Samples'), n = 1.
For a further assay, the system named is RET. Further details: species or system human, MV4-11 + K-562 + COLO205 + SK-N-BE2 + OVCAR-8. Particulars: read-out: apparent Kd; compound concentrations: 100 nM and 1000 nM (sheet 'Samples'), CATDS: 1.39088138771742E-2; n = 1.
The subject of the next assay is TNK1. Further details: species or system human, MV4-11 + K-562 + COLO205 + SK-N-BE2 + OVCAR-8. Conditions: read-out: apparent Kd; compound concentrations: 100 nM and 1000 nM (sheet 'Samples'), CATDS: 2.1497624040677302E-2; n = 1.
The next assay relates to YES1. Further details: species or system human, MV4-11 + K-562 + COLO205 + SK-N-BE2 + OVCAR-8. Particulars: read-out: apparent Kd, compound concentrations: 100 nM and 1000 nM (sheet 'Samples'), n = 1.
Where [1] appears, read: compound concentrations:100 nM and 1000 nM (sheet 'Samples').

Like-named read-outs stand apart in the source and are kept apart here.

Sequence of Q6ZSR9 (Q6ZSR9 whole entry, looked up): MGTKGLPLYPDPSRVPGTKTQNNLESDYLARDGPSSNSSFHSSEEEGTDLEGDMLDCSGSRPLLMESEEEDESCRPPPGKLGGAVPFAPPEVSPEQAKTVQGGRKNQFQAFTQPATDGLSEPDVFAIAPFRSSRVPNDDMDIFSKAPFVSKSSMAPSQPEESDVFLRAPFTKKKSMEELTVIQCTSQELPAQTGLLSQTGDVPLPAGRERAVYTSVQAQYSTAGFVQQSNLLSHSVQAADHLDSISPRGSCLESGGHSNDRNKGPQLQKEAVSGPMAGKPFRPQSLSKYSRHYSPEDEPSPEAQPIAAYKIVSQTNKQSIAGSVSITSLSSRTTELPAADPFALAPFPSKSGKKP

With `NC1=NC(=O)/C(=C/c2ccc3ncccc3c2)S1` [RO4569139-000], the potency estimated from few doses is 1710 nM in the assay with AAK1 (compound concentrations: 100 nM and 1000 nM (sheet 'Samples'), CATDS: 6.8889261451454395E-2); 259 nM in the assay with CLK1 (CATDS: 0.136614362929); 1260 nM in the assay on CLK4 (CATDS: 7.4487877667225894E-2); 256 nM in the assay on CSNK2A1;CSNK2A3 (compound concentrations: 100 nM and 1000 nM (sheet 'Samples'), CATDS: 0.13735026532766101); 222 nM in the assay on CSNK2A2 (CATDS: 0.14765038324125301); 1130 nM with Q6ZSR9 (CATDS: 7.6885749429296102E-2).
`COc1cc(Nc2ccnc3cc(-c4ccncc4)ccc23)cc(OC)c1OC.Cl` [GW494610A]: the potency estimated from few doses in the assay on ABL1 (CATDS: 2.4379025884203698E-2) is 1070 nM; with ABL2 (CATDS: 2.97420098626874E-2) it was 523 nM; with BCR (CATDS: 4.8840213207685099E-2), 133 nM; in the assay on GAK (compound concentrations: 100 nM and 1000 nM (sheet 'Samples'), CATDS: 0.18484170134518799), 10.7 nM; with RIPK2 (CATDS: 0.24490143470797801), 7.12 nM; with RIPK3 (CATDS: 2.5857205413597002E-2), 848 nM.
For the compound `COc1cc(Nc2nccc(N3CCC(NC(=O)C4COc5ccccc5O4)C3)n2)cc(OC)c1OC` (stereo not drawn) [GSK1379761A], the potency estimated from few doses in the assay on AAK1 (compound concentrations: 100 nM and 1000 nM (sheet 'Samples'), CATDS: 0.26357344915845798) is 1120 nM; with Q6ZSR9 (CATDS: 0.25714063136794202), 1170 nM.
As for `O=C1N=C(NCc2cccs2)SC1Cc1ccc2ncccc2c1` (stereo not drawn) [RO4629078-000], the potency estimated from few doses in the assay on ABL1 (CATDS: 1.03104130889283E-2) was 621 nM; in the assay with ABL2 (CATDS: 1.75956171974825E-2) it was 217 nM; in the assay with BCR (CATDS: 1.49763815406264E-2), 286 nM; in the assay with CLK1 (CATDS: 1.45453045118455E-2) it was 302 nM; in the assay on CLK4 (CATDS: 1.03422471087564E-2), 616 nM; in the assay on CSNK2A1;CSNK2A3 (compound concentrations: 100 nM and 1000 nM (sheet 'Samples'), CATDS: 1.1621769953454601E-2), 472 nM. For the same compound, the potency estimated from few doses in the assay on CSNK2A2 (CATDS: 1.0295745768990301E-2) was 623 nM; in the assay with FYN (compound concentrations: 100 nM and 1000 nM (sheet 'Samples'), CATDS: 9.7047847946103404E-3), 723 nM; with GAK (compound concentrations: 100 nM and 1000 nM (sheet 'Samples'), CATDS: 1.7863526328031998E-2), 211 nM; with HCK (CATDS: 1.13886455432966E-2) it was 493 nM; with LCK (compound concentrations: 100 nM and 1000 nM (sheet 'Samples'), CATDS: 1.24730570121841E-2), 406 nM; with PTK6 (CATDS: 9.8307432544906398E-3), 699 nM. For the same compound, the potency estimated from few doses in the assay with Q6ZSR9 (CATDS: 1.4224903483056099E-2) was 314 nM; in the assay with RET, 328 nM; in the assay with RIPK2 (CATDS: 9.4422951571236906E-3), 777 nM; in the assay on TNK1, 158 nM; in the assay with YES1 (CATDS: 1.15943383738287E-2), 474 nM.
On to `Cc1nn(C)c2cc(N(C)c3ccnc(Nc4cccc(S(N)(=O)=O)c4)n3)ccc12.Cl` [GW770220A], for which the potency estimated from few doses was 632 nM with AAK1 (compound concentrations: 100 nM and 1000 nM (sheet 'Samples'), CATDS: 0.34831040930344798); 507 nM with Q6ZSR9 (CATDS: 0.39212964610314199).
On to `Nc1nc(-c2cccnc2)c(-c2ccnc3ccccc23)s1` [GW684083X], for which the potency estimated from few doses in the assay on AAK1 (setting [1]) is 1960 nM; with GAK (setting [1]), 1430 nM.
As to `O=C1N=C(NCCc2ccccc2F)S/C1=C\c1ccc2ncccc2c1` [RO4498483-000], the potency estimated from few doses in the assay on AAK1 (compound concentrations: 100 nM and 1000 nM (sheet 'Samples'), CATDS: 8.5407630700809506E-2) was 957 nM; with CLK1 (CATDS: 0.138137656029612), 347 nM; in the assay on CLK4 (CATDS: 9.8466136533641502E-2) it was 675 nM; in the assay with CSNK2A1;CSNK2A3 (compound concentrations: 100 nM and 1000 nM (sheet 'Samples'), CATDS: 0.15223513812582401) it was 295 nM; with CSNK2A2 (CATDS: 0.14884656797599799) it was 306 nM; with Q6ZSR9 (CATDS: 8.1205084555915505E-2), 1100 nM.
In the case of `O=C1N=C(NCCc2cccc(Cl)c2)S/C1=C\c1ccc2ncccc2c1` [RO4509201-000], the potency estimated from few doses was 1640 nM in the assay on AAK1 (compound concentrations: 100 nM and 1000 nM (sheet 'Samples'), CATDS: 5.6248629663802403E-2); 275 nM in the assay with CLK1 (CATDS: 0.11223755313714801); 153 nM with CLK4 (CATDS: 0.15614566648302999); 133 nM in the assay with CSNK2A1;CSNK2A3 (compound concentrations: 100 nM and 1000 nM (sheet 'Samples'), CATDS: 0.170383689424982); 103 nM in the assay with CSNK2A2 (CATDS: 0.201313292648233).
With `O=C1N=C(NCCc2ccccn2)S/C1=C\c1ccc2ncccc2c1` [RO4508346-000], the potency estimated from few doses with AAK1 (compound concentrations: 100 nM and 1000 nM (sheet 'Samples'), CATDS: 8.8556384492670503E-2) is 711 nM; in the assay with CLK1 (CATDS: 0.10354679729128299), 485 nM; in the assay on CLK4 (CATDS: 0.116533275678242) it was 377 nM; with CSNK2A1;CSNK2A3 (compound concentrations: 100 nM and 1000 nM (sheet 'Samples'), CATDS: 0.14119727464160201), 262 nM; with CSNK2A2 (CATDS: 0.15250276369697799), 229 nM; in the assay with Q6ZSR9 (CATDS: 9.3045263541922094E-2) it was 625 nM. Besides, in the assay on RIPK2 (CATDS: 9.0933210372185796E-2), the potency estimated from few doses is 663 nM.
Take `Cl.Cl.Cl.c1ccc(Oc2ccc(Nc3ccnc4cc(-c5ccc(CN6CCNCC6)o5)ccc34)cc2)nc1.c1ccc(Oc2ccc(Nc3ccnc4cc(-c5ccc(CN6CCNCC6)o5)ccc34)cc2)nc1` [GW567142A]: the potency estimated from few doses in the assay with ABL1 (CATDS: 0.106160515103876) is 36.7 nM; in the assay with ABL2 (CATDS: 3.7512936282147198E-2) it was 226 nM; in the assay on BCR (CATDS: 2.8038265853645699E-2), 446 nM; with FYN (compound concentrations: 100 nM and 1000 nM (sheet 'Samples'), CATDS: 5.8978422577379903E-2), 93.1 nM; in the assay with HCK (CATDS: 9.4879616105776998E-2) it was 43.2 nM; in the assay with LCK (compound concentrations: 100 nM and 1000 nM (sheet 'Samples'), CATDS: 2.9875488877577801E-2), 381 nM. Moreover, the potency estimated from few doses is 99.7 nM in the assay on PTK6 (CATDS: 5.6771173878132498E-2), 104 nM with RIPK2 (CATDS: 5.5547059533083698E-2), 500 nM with RIPK3 (CATDS: 2.6794845522232699E-2) and 38.7 nM with YES1 (CATDS: 0.102310323687496).
For the compound `Cc1cccc(-c2cc(-c3c[nH]nc3-c3ccccn3)ccn2)c1` [GW679395X], the results for the potency estimated from few doses in the assay on CSNK2A1;CSNK2A3 (setting [1]), in the assay with FYN (setting [1]) and in the assay with LCK (setting [1]) were 2120 nM, 1290 nM and 1330 nM, respectively.
